Results on 22 molecules are retold here after PubChem BioAssay AID651725 (National Center for Advancing Translational Sciences (NCATS), 2012).

SMILES strings stand for the structures. Hit rate of the full screen: of about 360,000 compounds, about 2,000 (0.56%) were called active. About 2% were inconclusive and are not listed. The list comes from a sample in which actives are over-represented; it also holds similar structures and randomly drawn compounds. Values without a mark were called inactive. No stated cut-off is given here; in the data, active means activity change below about -65%; inconclusive means mostly about -30% to -63%; inactive means weaker than that.
On the % scale 0 is the no-effect control and ±100 the full control effect.

For this test, the target named is Homeobox protein SIX1 (Homo sapiens) + Protein phosphatase EYA2 (Homo sapiens) (UniProt Q15475+O00167). Briefly: qHTS Assay for Inhibitors of the Six1/Eya2 Interaction. To be noted: AlphaScreen GST-Six1/His-Eya2 binding, biochemical; stronger effect = lower value. The method in brief: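 AlphaScreen with GST-Six1 and His-Eya2 (5X mix: 250 nM and 500 nM), glutathione donor and nickel acceptor beads; buffer 50 mM Tris pH 8.0, 300 mM NaCl, 1 mM TCEP; 1 h at 37 C in the dark.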
Chain of Homeobox protein SIX1 (Homo sapiens) + Protein phosphatase EYA2 (Homo sapiens) (O00167 whole entry, looked up): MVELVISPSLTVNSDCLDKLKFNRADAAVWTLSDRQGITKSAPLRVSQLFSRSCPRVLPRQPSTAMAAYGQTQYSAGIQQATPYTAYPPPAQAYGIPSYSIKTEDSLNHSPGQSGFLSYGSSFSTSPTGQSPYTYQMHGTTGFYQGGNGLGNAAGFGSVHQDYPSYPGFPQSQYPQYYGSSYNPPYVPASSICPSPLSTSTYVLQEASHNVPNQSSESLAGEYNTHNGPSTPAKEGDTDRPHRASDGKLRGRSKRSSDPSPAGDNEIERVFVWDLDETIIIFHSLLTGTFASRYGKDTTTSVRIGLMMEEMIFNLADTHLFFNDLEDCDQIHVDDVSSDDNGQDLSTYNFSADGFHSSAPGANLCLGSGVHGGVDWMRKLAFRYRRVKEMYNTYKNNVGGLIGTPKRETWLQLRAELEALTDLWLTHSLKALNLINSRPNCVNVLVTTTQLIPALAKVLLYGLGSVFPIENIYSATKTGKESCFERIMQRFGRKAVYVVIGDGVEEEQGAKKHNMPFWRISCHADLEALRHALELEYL
Chain of Homeobox protein SIX1 (Homo sapiens) + Protein phosphatase EYA2 (Homo sapiens) (Q15475 whole entry, looked up): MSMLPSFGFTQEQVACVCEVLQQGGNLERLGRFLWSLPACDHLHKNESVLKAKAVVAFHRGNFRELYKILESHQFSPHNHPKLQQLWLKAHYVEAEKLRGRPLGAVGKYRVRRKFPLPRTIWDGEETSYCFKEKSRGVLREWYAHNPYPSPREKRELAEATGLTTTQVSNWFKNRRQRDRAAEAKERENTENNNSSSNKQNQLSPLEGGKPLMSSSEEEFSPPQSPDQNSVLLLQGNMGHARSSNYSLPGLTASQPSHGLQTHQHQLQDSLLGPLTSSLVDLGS
`COc1ccc(C(=O)Nc2c(N)nc(SCC(=O)Nc3ccc(C(C)=O)cc3)[nH]c2=O)cc1`: the activity change is -14.2%.
Consider `COc1ccc(C(O)C(O)(C(=O)OC(C)C)c2ccc(C)cc2)cc1` (configuration not stated), for which the activity change is 10.6%.
Regarding `N#Cc1ccc(OCC(=O)Nc2nc(-c3ccccn3)cs2)cc1`, the activity change was -90% (active).
As to `COC(=O)c1scc(S(=O)(=O)C(C)(C)C)c1-n1cccc1`, the activity change is 5.88%.
The result for `Clc1ccc(-c2nc3ccccn3c2CN2CCSCC2)cc1` reads -7.53%; that for `CCCCCc1c(Cc2ccccc2)ncn1CCc1ccccc1OC`, 7.11%; that for `COc1ccc(C(C(=O)NCc2ccccc2)n2c(=O)c(-c3ccccc3)nc3ccccc32)cc1` (configuration not stated), 0.529%.
Next, `CCOc1cc(N2CCOCC2)c(OCC)cc1NC(=O)c1ccc(C)s1`: -7.09%; `Cc1cc(C(=O)N/N=C/c2cc([N+](=O)[O-])cc(C)c2O)n[nH]1`: -77.5% (active).
Next, `CCOc1cccc2c1OC1(CCCCC1)N1N=C(c3cccnc3)CC21` (configuration not stated): -13.8%; `CCOc1cc(N2CCOCC2)c(OCC)cc1NC(=O)COC(=O)[C@H](Cc1c[nH]c2ccccc12)NC(C)=O`: 0.0588%.
In the case of `CCCCn1nnnc1C1(C)CCC(=O)N1Cc1ccc(OC)c(OC)c1` (configuration not stated), the activity change was -14.1%.
The result for `CCN(CC)CCOc1ccc2c(c1)C(=NNC(=O)c1ccccn1)c1cc(OCCN(CC)CC)ccc1-2` reads -74.3% (active); that for `CCCC[C@@H]1CN=C(N)N1CCc1cc(C(F)(F)F)cc(C(F)(F)F)c1`, 16.6%; that for `COC(=O)C[C@H]1C=C[C@H](NC(=O)c2ccc(F)cc2)[C@@H](CO)O1`, 7.11%.
Next, `O=c1[nH]c2ccccc2n2c(-c3ccccc3)nnc12`: -65.3% (active); `Cc1cccc(N(C(=O)c2ccc(CN3CCOCC3)o2)C(C(=O)NC2CCCCC2)c2ccc(F)cc2)c1` (configuration not stated): 0%; `COc1cc(C=C(OC(C)=O)c2ccc3c(c2)OCO3)cc(OC)c1OC`: -21%.
Next, `COC(=O)[C@]12CCCCC=C1N(Cc1ccc3c(c1)OCO3)C(=O)[C@H](CC(=O)N1CCOCC1)C2`: 7.68%; `Cc1ccc(-c2ccc(C3=CC(=O)CC(C)(C)C3=O)cc2)cc1`: -1.02%.
Consider `O=C(C[C@H]1CC[C@@H](NC(=O)c2ccncc2)[C@@H](CO)O1)NCC1CC1`, for which the activity change was 8.47%.
`O=C(/C=C/[C@H]1O[C@@H](n2cnc3c(NC(=O)c4ccccc4)ncnc32)[C@H](O)[C@@H]1O)NCc1ccccc1`: the activity change is -0.266%.
